KDM5B inhibitor: KDM5B demethylase inhibition. Potency, µM (titrated, usually from 57.7 µM), usual class: inhibitors. hit rate 2.6% among 220,000. KDM5B demethylase, FDH-coupled NADH fluorescence (FDH is formaldehyde dehydrogenase). Q9UGL1; active means well fitted inhibition curve with a large enough effect; inconclusive means small, poorly fitted or top-dose-only effect; inactive means no such curve, though single readings can be large or run the other way; further: nearly all actives have a fitted effect of over 70% in size
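qHTS format, multiple compound concentrations. Buffer 50 mM HEPES pH 7.5/0.01% Tween-20; 200 nM KDM5BΔAP final; 10 min compound preincubation; substrate-mix levels 12.5 µM peptide, 25 µM α-KG, 0.25 mM NAD⁺; 30 min RT; ΔRFU.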
IP6K1 inh: inhibitors of human IP6K1 | activity change, % (series mostly up to about 58 µM) | IP6K1 kinase, ADP-Glo luminescence, 2 h; hits give low values | hit rate 0.81% among 140,000 | AID 1645851; in the data active means activity change below about -25%
Target sequence (Q92551 whole entry, looked up): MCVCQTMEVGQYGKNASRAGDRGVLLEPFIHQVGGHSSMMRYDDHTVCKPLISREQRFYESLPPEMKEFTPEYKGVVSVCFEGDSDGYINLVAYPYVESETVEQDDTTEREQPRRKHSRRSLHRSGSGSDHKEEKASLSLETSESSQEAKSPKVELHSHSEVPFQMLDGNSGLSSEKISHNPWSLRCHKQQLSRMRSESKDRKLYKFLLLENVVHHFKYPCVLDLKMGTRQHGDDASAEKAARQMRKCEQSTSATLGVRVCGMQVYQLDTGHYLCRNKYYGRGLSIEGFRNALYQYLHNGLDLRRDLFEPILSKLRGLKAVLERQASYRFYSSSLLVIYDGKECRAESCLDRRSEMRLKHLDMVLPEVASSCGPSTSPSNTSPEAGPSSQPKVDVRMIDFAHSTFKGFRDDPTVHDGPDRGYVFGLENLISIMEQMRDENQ
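ADP-Glo luminescence measures ADP made by human IP6K1 during a 2 h RT reaction with ATP/IP6 (mix at 1.3 mM/130 uM); top library doses 57.5 and 19.1 uM final.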
Hits are given with their value; - = inactive; ? = inconclusive; . = no result given. Only some compounds are listed: those with a hit (about 2.7% of all), similar ones and a draw of the others.

SMILES	KDM5B inhibitor	IP6K1 inh
O=C(Cc1c[nH]c(=O)[nH]c1=O)NCc1cccnc1Oc1ccccc1F	-	-
CCCc1noc(-c2ccn3c(CNC(=O)c4cccc(N(C)C)c4)nnc3c2)n1	?	-
Cc1ccc(-c2cc3c(=O)n(CCNC(=O)c4ccc[nH]c4=O)ccn3n2)cc1C	35.5µM	-
Cc1ccc(CC(=O)NCc2nnc3cc(-c4nc(C5CC5)no4)ccn23)cc1	28µM	-
COc1ccc(-c2ccc(C(=O)NCc3cccnc3)cc2)nn1	.	-
Cc1noc(C)c1-c1cc2c(cc(C)n2C)c(N2CCN(Cc3ccccc3)CC2)n1	?	-
COc1cccc(-c2cc3c(=O)n(CCNC(=O)c4ccccc4OC)ccn3n2)c1	?	-
CN(Cc1cnn(C)c1)C(=O)c1cc(-c2ccccc2)nc2ccccc12	-	.
CCc1ccccc1Nc1nn2c(=O)c3ccc(C(=O)NCc4cccs4)cc3nc2s1	?	-
CC(C)c1cc2c(c(O)c1O)[C@@]13CCCC(C)(C)C1[C@@H](O)[C@@H]2OC3=O (some centres not stated)	.	-
COC(=O)[C@@H]1Cc2c([nH]c3ccccc23)[C@H]2C[C@@H](NCCNC(C)=O)C[C@@H](c3ccc(C(C)C)cc3)N21	?	-
NC(=O)c1cccc(-c2cc3c(cn2)CN(Cc2ccncc2)CCN3)c1	?	-
O=C(Cn1cccc1-c1nc(-c2ccc3c(c2)OCO3)no1)N1CCCc2ccccc21	32µM	-
O=C(O)c1cc2cn(C3CC3)cc2s1	25µM	-
COc1ccc(NC(=O)c2cc3n(n2)CC(c2ccc4c(c2)OCO4)OC3)cc1Cl (configuration not stated)	25µM	-
CCCc1noc(-c2cccn3c(CNC(=O)c4ccc(F)cc4)nnc23)n1	14µM	-
O=C(NCc1ccc(Cl)cc1)c1ccc2cc[nH]c2n1	112µM	-
COc1ccccc1C(C)NC(=O)CN1CCN(c2ccc([N+](=O)[O-])c3cnccc23)CC1 (configuration not stated)	-	.
N#Cc1cccc(-c2cn3c(n2)N(C(=O)C2CCCO2)CCC3)c1 (configuration not stated)	32µM	-
O=C(/C=C/c1ccc(OCc2ccccc2)cc1)c1ccc(N2CCOCC2)cc1	-	.
Cc1nn(-c2ccccc2)c2c1C(C1CC1)N(C1CCN(C(=O)C3CC3)C1)C2=O (configuration not stated)	.	-
O=C(Cn1nnc(-c2ccccc2Cl)n1)N1CCCC1c1ccc2c(c1)OCCO2 (configuration not stated)	-	.
CN1CCOC[C@H]2CCN(C(=O)c3cccc4[nH]ccc34)C[C@H]21	25.1µM	-
Cc1noc(C)c1CN1CCC2(CC1)CC(C(=O)N1CCOCC1)N(C)C2 (configuration not stated)	.	-
c1ccc(-c2cc3c(cn2)CN(Cc2ccc4[nH]ccc4c2)CCN3)cc1	-	-
SMILES	KDM5B inhibitor	IP6K1 inh
Cc1ccc(C(=O)N[C@@H]2CN(c3ncccn3)C[C@H]2CO)cn1	?	-
C=CCOc1c(OC)ccc2c1CN(C1CCCC1)C(=O)CCN2CC(O)Cc1ccccc1 (configuration not stated)	.	-
N#CCCNc1ccc2c(c1)OCCO2	-	.
COc1ccc(-c2cc(C(=O)NC3CC3)c3c(C4CCNCC4)noc3n2)cc1	?	-
O=C(CC1CCCC1)N1CCC(Nc2cccnc2)C1 (configuration not stated)	?	-
CCc1nc(C)cc(-c2cc(OC)c(OC)c(OC)c2)n1	25.1µM	-
CO/N=C(/C(=O)N[C@@H]1C(=O)N2C(C(=O)O)=C(Cn3ccc(=N)n3CCO)CS[C@H]12)c1csc(N)n1	.	-
Cc1ccc(N2CCN(C(=O)CCc3ccnc(N4CCOCC4)c3)CC2)cc1	-	-
COc1ccc(OC)c(CNc2ncc(-c3ccc(Cl)cc3)n2C)c1	?	-
Cn1nc(C2CCNC2)c2c(C(=O)NCc3cccs3)cc(C3CC3)nc21 (configuration not stated)	?	-
COc1cccc(-c2ccc(C(=O)NCCCn3ccnc3C(C)C)cn2)c1	28µM	-
CC[S+](=O)([O-])N1CCC2(CC1)[C@H](C(=O)Nc1ccccc1)[C@@H](OC(N)=O)C(=O)N2C	.	-
COCCN1CCC2(C1)CN(C)c1ccc(C(=O)NCC3CC3)cc12 (configuration not stated)	35µM	-
COc1cccc(-c2ccc(C(=O)N3CCC(N[S+](=O)([O-])c4cccc(C(F)(F)F)c4)CC3)cc2)c1	.	-
O=C(NC1CCN(c2cc(-c3cccs3)[nH]n2)C1)c1ccccc1Cl (configuration not stated)	14µM	-
CCCn1nc(C(=O)NCCOc2cccc(C)c2)c2ccccc2c1=O	-	.
COc1ccccc1CNC(=O)c1cc2c(N(C)Cc3ccccc3)nc(C)cn2n1	14.1µM	-
COc1ccc(Cl)cc1C(C(=O)O)N1CCCN(c2ncccn2)CC1 (configuration not stated)	28µM	-
CCc1cccc(CC)c1NC(=O)CSc1nc2ccccc2o1	-	.
Cn1c(=O)c2[nH]c(N3CCN(c4ccc(F)cc4)CC3)nc2n(C)c1=O	-	.
Cc1c(F)cccc1NC(=O)c1nn(C)c(=O)c2ccccc12	-	.
Clc1ccc(CNCc2ccccc2Cn2cncn2)c(Cl)c1	-	.
O=C(NC1CCCC1)c1cc2cn(C3CC3)cc2s1	?	-
COc1ccc(OCC(O)CN2CCC(=O)N(Cc3ccccc3)Cc3ccccc32)cc1 (configuration not stated)	.	-
COc1ccc(CN2CCNc3cnc(Nc4ccccc4)cc3C2)cn1	35µM	-
SMILES	KDM5B inhibitor	IP6K1 inh
CCOC(=O)CN1CCN(C(=O)CCc2cc3cc(OC)ccc3[nH]c2=O)CC1	32µM	-
CCCCN(Cc1ccccc1)S(=O)(=O)c1cc(Br)cc2c1N(C(=O)C1CC1)CC2	-	-
COc1ccccc1N1CCCc2ncc(C(=O)N3CCC[C@@H]3c3ccc(F)cc3)cc21	-	-
CN1C(=O)c2ccc(NC(=O)C[C@H]3NC(=O)c4ccccc4NC3=O)cc2C1=O	25.1µM	-
O=C1CCN(Cc2ccc3c(c2)CCO3)CCCCCCN1	-	-
Cc1ccc(-c2cccc(CN3CCCC(NC(=O)c4ccccc4F)C3)c2)cc1Cl (configuration not stated)	.	-
N#Cc1ccccc1CN1CCCCCCNC(=O)[C@@H]2C[C@@H](C(=O)N3CCc4ccccc4C3)C[C@@H]21	20µM	-
CC1=C[C@@H](CN2CCN(c3cnccn3)CC2)[C@H](C(C)C)C[C@H]1Cc1nnc(-c2cccnc2)o1	32µM	-
COc1ccc(C(=O)NC2CCN(c3cc(-c4cccs4)[nH]n3)CC2)c(C)c1	?	-
CC(C)NC(=O)N[C@H]1C[C@H]2C(=O)NC[C@@H](CCC(=O)N3CCN(c4ccccn4)CC3)N2C1	25.1µM	-
COc1ccc(CN2CCNc3cnc(OCc4cccnc4)cc3C2)cn1	?	-
Cc1ccc(N2C(=O)CSC23C(=O)Nc2ccccc23)cc1Br (configuration not stated)	-	.
COc1nccnc1NC1CCN(C(=O)Cc2ccccc2)CC1	?	-
CC(C)OC(=O)N1CCC(COc2cnc3c(ccn3CC(N)=O)c2)CC1	39.8µM	-
COc1ccc(F)cc1C(C(=O)O)N1CCCN(c2ncccn2)CC1 (configuration not stated)	?	-
CC(C)CNc1ccc2c(n1)C(C)(C(=O)NC1CCN(C)CC1)CN(Cc1ccccc1)C2 (configuration not stated)	-	-
O=C(c1nc(-c2ccc(Cl)cc2)c2ccccn12)N1CCN(c2ncccn2)CC1	25µM	-
O=C(NCCc1ccccc1F)c1ccc2nnc(C3CCCC3)n2c1	.	-
COCCn1c(CO)nnc1C1CC(NC(=O)c2c(C)noc2C)C1 (configuration not stated)	-	-
CC(C)Cc1nc2nccc(-c3ccccc3)n2n1	28µM	-
COCCNc1nc2cc(-c3nc(-c4cccnn4)no3)ccc2n1C	-	-
